Results filed as inconclusive are left out. Activity calls are given as the source filed them. Calls come from the whole dose curve; as a rule, active = well fitted cell-killing curve with a large enough effect; inconclusive = small, poorly fitted or top-dose-only effect, or effect the other way; inactive = no such curve, though single readings can be large or run the other way.

The values below come from PubChem BioAssay AID1345085 (National Center for Advancing Translational Sciences (NCATS), 2018).
% is set by controls: 0 for no effect and ±100 for the full control effect; potency is the fitted concentration of half-maximal effect.

In this experiment the test system is PA-1. Description: Confirmatory qHTS for gynecologic anti-cancer compounds from libraries of approved drugs and bioactive compounds. Note: nearly all actives have a fitted effect of over 55% in size. The note with it: gynecologic cancer cell panel viability, ATPlite luminescence, 48 h; series mostly up to 57.6 µM; activity change, negative = viability loss: at the top concentration. The essentials: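 Cells (1,000/well) were plated, left 16 h at 37 C/5% CO2, then given compound at 11 concentrations (1:3) from 57.5 uM to 0.977 nM for 48 h. ATPlite luminescence after 15 min at room temperature gave IC50 values.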
(Quantitative high-throughput screening tests each substance at several concentrations.)
As to `CCNC(=O)C[C@@H]1N=C(c2ccc(Cl)cc2)c2cc(OC)ccc2-n2c(C)nnc21`, the Potency was 4320 nM (active). Same read-out and setting: then `C[C@H]1CCC/C=C/C2C[C@H](O)C[C@H]2[C@H](O)/C=C/C(=O)O1` (stereo partly drawn), with 172 nM (active); and `Cc1sc2c(c1C)C(c1ccc(Cl)cc1)=NC(CC(=O)OC(C)(C)C)c1nnc(C)n1-2` (stereo not drawn), with 1530 nM (active). With `C[C@]12CC[C@H]3[C@@H](CCC4=CC(=O)CC[C@@H]43)[C@@H]1CC[C@@H]2OC(=O)CCc1ccccc1`, the “activity change, negative = viability loss” value was -4.23% (inactive). On to `C/C=C(/C)C(=O)O[C@H]1C(C)=C2[C@H]([C@@H]1OC(=O)CCCCCCC)[C@@](C)(OC(C)=O)C[C@H](OC(=O)CCC)[C@@]1(O)[C@H]2OC(=O)[C@@]1(C)O`, for which the Potency is 48.5 nM (active).

With `O=C(O)Cc1ccccc1`, the “activity change, negative = viability loss” value was 11.7% (inactive).

As to `CCOc1ccccc1-n1c(C(C)N2CCN(C(=O)COc3ccc(Cl)cc3)CC2)nc2ccccc2c1=O` (stereo not drawn), the Potency was 13700 nM (active). Still for that read-out and setting: then `C=C(C)[C@H]1Cc2c(ccc3c2O[C@@H]2COc4cc(OC)c(OC)cc4[C@@H]2C3=O)O1`, with 27.3 nM (active).
